Z-score and composite z-score data for five molecules are collected here from PubChem BioAssay.

Active and inactive are the calls of the source.

Assay [1] is described as follows: E. coli DRC41 culture turbidity changes, primary screen, E. coli filamentation inducer project, strain DRC41, OD650, 48 h (AID 1152).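 Also: E. coli MC1000 strain DRC41 lacking acrAB efflux pump and sulA.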 To be noted: E. coli DRC41 (acrAB sulA), higher = more signal, called active from +8 up or from −8 down.
Assay [2] in a line: small-molecule binders of probe aLefty1, primary screen, biochemical, small-molecule microarray, 635/667 nm fluorescence (AID 1153).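 Also: score merges spot fluorescence with signal-to-noise ratio from the scanned slide images.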 To be noted: higher = more signal.
Assay [3] is described as follows: PSAC antagonists in infected red cells, primary screen, cell-based, P. falciparum Indochina, OD700, 1 h (AID 1154). To be noted: P. falciparum Indochina infected RBC osmotic lysis, higher = more signal, called active from +8 up or from −8 down.
A short description of assay [4]: PSAC antagonists in infected red cells, primary screen, cell-based, P. falciparum Indochina, OD700, 2 h (AID 1155).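 Also: lysis reports solute entry through the parasite surface anion channel PSAC; channel blockers reduce lysis of infected cells.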 To be noted: P. falciparum Indochina infected erythrocytes, osmotic lysis OD700; higher = more signal, called active from +8 up or from −8 down.
A short description of assay [5]: osmotic lysis modulators in infected erythrocytes, primary screen, PSAC antagonist project, cell-based, P. falciparum Indochina, OD700, 3 h (AID 1156). To be noted: higher = more signal, called active from +8 up or from −8 down.
A short description of assay [6]: PSAC antagonists in infected red cells, primary screen, cell-based, P. falciparum Indochina, OD700, 18 h (AID 1157). The settings on record: P. falciparum Indochina infected erythrocytes, osmotic lysis OD700, 18 h; higher = more signal, called active from +8 up or from −8 down.
Assay [7] is described as follows: modulators of S6 phosphorylation in cells, primary screen, cell-based, A549, cytoblot, luminescence, serum-stimulated (AID 1158).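 Also: serum-stimulated A549 lung adenocarcinoma cells; signal is phosphorylated S6 detected by cytoblot immunostaining with HRP secondary.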 To be noted: A549 phospho-S6 cytoblot, 5 h, higher = more signal.
The target of assay [8] is NADPH oxidase 2 (Homo sapiens) (UniProt P04839). Nature of the assay: NOX2-dependent H2O2 signal modulators, primary screen, NOX inhibitor project, cell-based, HEK293-NOX2, PMA-stimulated, Amplex Red fluorescence (AID 1159). Also: test concentration not given here. To be noted: 45 min, higher = more signal, called active from +8 up or from −8 down.
Assay [9] concerns the target NADPH oxidase 4 (Homo sapiens) (UniProt Q9NPH5). Nature of the assay: NOX4-dependent H2O2 signal modulators, primary screen, NOX inhibitor project, cell-based, HEK293-NOX4, tetracycline-induced, Amplex Red fluorescence (AID 1160). The settings on record: 45 min, higher = more signal, called active from +8 up or from −8 down.
For assay [10], the target named is NADPH oxidase 5 (Homo sapiens) (UniProt Q96PH1). Nature of the assay: NOX5-dependent H2O2 signal modulators, primary screen, NOX inhibitor project, cell-based, HEK293-NOX5, Amplex Red fluorescence (AID 1161). The settings on record: HEK293-NOX5, ionomycin, 45 min, higher = more signal.
Assay [11] in a line: A549 cell viability effects, profiling panel, calcein-AM fluorescence, 48 h, basal (AID 1162). Also: test concentration not given here. To be noted: higher = more signal.
Assay [12] can be described thus: adipocyte viability effects, profiling panel, cell-based, 3T3-L1 adipocytes, calcein-AM fluorescence, 48 h, basal (AID 1163). Also: test concentration not given here. The settings on record: 3T3-L1 adipocytes viability, higher = more signal.
Assay [13] is described as follows: HepG2 cell viability effects, profiling panel, calcein-AM fluorescence, 48 h, basal (AID 1164). Also: test concentration not given here. To be noted: higher = more signal.
Assay [14] is described as follows: MM1S cell viability effects, profiling panel, calcein-AM fluorescence, 48 h, basal (AID 1165).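 Also: viability of MM1S multiple myeloma cells under basal unstimulated conditions; test concentration not given here.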 The settings on record: higher = more signal.
Assay [15] in a line: basal RPMI8226 viability, no added stimulus, profiling panel, cell-based, calcein-AM fluorescence, 48 h, PK04 Diversity Set (AID 1166).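 Also: cells grown under basal conditions without added stimulus; test concentration not given here.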 The settings on record: RPMI8226 myeloma viability, higher = more signal.
Assay [16] can be described thus: basal HepG2 mitochondrial membrane potential changes, profiling panel, cell-based, JC-1 fluorescence, 24 h, 100 nL compound (AID 1167). Also: test concentration not given here. The settings on record: higher = more signal.
Assay [17] is described as follows: basal 3T3-L1 adipocyte mitochondrial potential changes, profiling panel, cell-based, JC-1 fluorescence, 3T3-L1 adipocytes, 24 h, 100 nL compound (AID 1168). Also: test concentration not given here. To be noted: JC-1 mitochondrial fluorescence, higher = more signal, called active from +8 up or from −8 down.
The nature of assay [18]: basal RPMI8226 mitochondrial membrane potential changes, profiling panel, cell-based, JC-1 fluorescence, 24 h, 100 nL compound (AID 1169). Also: test concentration not given here. To be noted: RPMI8226 myeloma, JC-1 mitochondrial potential fluorescence, higher = more signal.
The nature of assay [19]: basal MM1S mitochondrial membrane potential changes, profiling panel, cell-based, JC-1 fluorescence, 24 h, 100 nL compound (AID 1170). Also: test concentration not given here. The settings on record: higher = more signal.
Assay [20] can be described thus: A549 lung cancer cell viability effects, profiling panel, resazurin fluorescence, 24 h, PK04 Diversity Set (AID 1171). Also: test concentration not given here. The settings on record: higher = more signal, called active from +8 up or from −8 down. In general terms: Resazurin is reduced to fluorescent resorufin, in cell work by metabolically active cells.

Chain of NADPH oxidase 5 (Homo sapiens) (Q96PH1 whole entry, looked up): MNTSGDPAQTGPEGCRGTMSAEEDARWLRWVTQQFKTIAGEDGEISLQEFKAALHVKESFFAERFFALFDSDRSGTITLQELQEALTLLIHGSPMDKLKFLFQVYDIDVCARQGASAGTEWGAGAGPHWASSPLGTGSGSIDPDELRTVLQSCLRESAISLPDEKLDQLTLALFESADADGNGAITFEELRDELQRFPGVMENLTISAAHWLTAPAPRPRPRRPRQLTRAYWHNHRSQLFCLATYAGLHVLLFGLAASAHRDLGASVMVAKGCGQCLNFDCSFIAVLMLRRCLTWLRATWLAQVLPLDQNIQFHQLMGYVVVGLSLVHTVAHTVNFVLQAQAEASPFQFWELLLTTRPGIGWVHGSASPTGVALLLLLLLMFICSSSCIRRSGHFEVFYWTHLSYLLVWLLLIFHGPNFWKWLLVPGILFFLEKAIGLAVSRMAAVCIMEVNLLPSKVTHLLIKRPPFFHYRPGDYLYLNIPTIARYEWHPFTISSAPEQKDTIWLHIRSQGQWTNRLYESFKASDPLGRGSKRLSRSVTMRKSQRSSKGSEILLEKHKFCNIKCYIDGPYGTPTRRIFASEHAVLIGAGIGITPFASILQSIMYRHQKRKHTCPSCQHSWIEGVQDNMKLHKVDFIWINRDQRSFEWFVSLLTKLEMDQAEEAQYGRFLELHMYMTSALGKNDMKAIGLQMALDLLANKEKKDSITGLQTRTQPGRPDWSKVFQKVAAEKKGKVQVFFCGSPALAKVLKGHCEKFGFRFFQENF
Chain of NADPH oxidase 4 (Homo sapiens) (Q9NPH5 whole entry, looked up): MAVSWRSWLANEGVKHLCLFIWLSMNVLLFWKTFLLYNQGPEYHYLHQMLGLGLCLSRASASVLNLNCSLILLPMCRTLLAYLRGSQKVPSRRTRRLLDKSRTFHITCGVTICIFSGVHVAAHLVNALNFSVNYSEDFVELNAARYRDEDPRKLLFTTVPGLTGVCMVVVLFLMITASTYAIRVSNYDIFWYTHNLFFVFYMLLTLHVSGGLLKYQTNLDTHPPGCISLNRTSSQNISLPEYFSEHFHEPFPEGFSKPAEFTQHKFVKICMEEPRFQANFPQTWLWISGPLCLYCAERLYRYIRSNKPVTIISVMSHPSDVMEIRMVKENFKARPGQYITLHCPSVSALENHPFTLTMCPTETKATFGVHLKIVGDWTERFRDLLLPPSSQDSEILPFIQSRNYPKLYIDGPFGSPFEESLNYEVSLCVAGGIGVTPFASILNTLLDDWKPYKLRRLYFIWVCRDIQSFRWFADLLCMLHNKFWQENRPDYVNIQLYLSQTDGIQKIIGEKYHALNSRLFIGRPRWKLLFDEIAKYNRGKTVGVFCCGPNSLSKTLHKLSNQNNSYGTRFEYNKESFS
Chain of NADPH oxidase 2 (Homo sapiens) (P04839 whole entry, looked up): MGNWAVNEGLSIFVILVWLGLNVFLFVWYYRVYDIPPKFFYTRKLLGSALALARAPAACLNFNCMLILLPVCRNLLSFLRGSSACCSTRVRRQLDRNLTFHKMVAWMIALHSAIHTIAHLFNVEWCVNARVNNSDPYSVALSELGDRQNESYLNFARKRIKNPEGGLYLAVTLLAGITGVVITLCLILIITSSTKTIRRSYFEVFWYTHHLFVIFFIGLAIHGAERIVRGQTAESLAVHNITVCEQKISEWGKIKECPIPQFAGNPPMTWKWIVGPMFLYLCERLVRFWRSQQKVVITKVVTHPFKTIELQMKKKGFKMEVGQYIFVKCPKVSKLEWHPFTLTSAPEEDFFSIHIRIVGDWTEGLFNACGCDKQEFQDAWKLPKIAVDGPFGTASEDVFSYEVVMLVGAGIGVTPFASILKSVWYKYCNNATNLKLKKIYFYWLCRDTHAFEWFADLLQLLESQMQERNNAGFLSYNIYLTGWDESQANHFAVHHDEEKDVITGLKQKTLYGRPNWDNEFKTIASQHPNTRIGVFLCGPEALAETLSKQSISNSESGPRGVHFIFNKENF

As for `[N-]=[N+]=Nc1ccccc1C[C@]1(C(=O)N2CCCCC2)N=C(c2ccc(OCCCO)cc2)O[C@H]1c1ccccc1N=[N+]=[N-]`, the z-score in assay [1] is -0.866 (inactive); in assay [3] it was 30.1 (active); in assay [4], 28.3 (active); in assay [5], 2.73 (inactive); in assay [6], 7.18 (inactive); in assay [7], -0.359. The z-score was -2.39 (inactive) in assay [8]; 0.341 (inactive) in assay [9]; -1.08 in assay [10]; -0.0955 in assay [11]; 0.164 in assay [12]; -2.44 in assay [13]. Also, the z-score in [14] was -3.54; in [15], -3.89; in assay [16] it was -0.599; in assay [17], -0.0935 (inactive); in assay [18] it was -1.09; in [19], -2.64. The z-score in [20] is -0.909 (inactive). Also, in [2], the composite z-score came out at 0.568.

Regarding `Cc1c(NC(=O)/C(C#N)=C/C=C/c2ccccc2)c(=O)n(-c2ccccc2)n1C`, the z-score in assay [1] was 0.813 (inactive); in assay [3], 1.96 (inactive); in assay [4] it was 0.379 (inactive); in assay [5], 0.0643 (inactive); in [6], 0.205 (inactive); in assay [7] it was -0.25. Further, the z-score is -0.328 (inactive) in [8]; 0.0418 (inactive) in [9]; 0.649 in assay [10]; -0.864 in assay [11]; 0.287 in assay [12]; 0.458 in assay [13]. The z-score was 0.142 in [14]; 0.24 in assay [15]; -1.05 in assay [16]; -0.113 (inactive) in assay [17]; 0.305 in [18]; 0.56 in assay [19]. Also, the z-score in [20] is -0.2 (inactive). This molecule had a composite z-score in assay [2] of -0.213.

With `COCC1=C([C@H](O)CCc2ccccc2)[C@H](CO)[C@@H]2C(=O)N(Cc3ccccc3)C(=O)[C@@H]2C1`, the z-score in assay [1] was 1.72 (inactive); in assay [3], 15.3 (active); in assay [4], 2.04 (inactive); in assay [5] it was 0.23 (inactive); in assay [6] it was 0.477 (inactive); in [7] it was 0.24. For the same molecule, the z-score in [8] was -0.543 (inactive); in assay [9], 0.21 (inactive); in assay [10] it was -0.0312; in assay [11], 0.883; in assay [12] it was 0.709; in assay [13] it was 0.984. Moreover, the z-score in assay [14] is 0.418; in assay [15] it was 0.438; in assay [16] it was 0.592; in assay [17], 0.424 (inactive); in [18] it was 0.469; in assay [19] it was -1.37. In addition, in assay [20], the z-score is 0.859 (inactive). The composite z-score in [2] is -0.194.

With `Cc1ccc([C@H]2C(C(=O)O)=C[C@@H](C(C)C)N2S(=O)(=O)c2ccc(C)cc2)cc1`, the z-score in [1] was -1.01 (inactive); in assay [3] it was 0.297 (inactive); in assay [4] it was 0.711 (inactive); in assay [5] it was -0.539 (inactive); in [6] it was 0.734 (inactive); in [7], -0.365. The z-score in [8] is 0.79 (inactive); in assay [9] it was -1.06 (inactive); in assay [10] it was -0.32; in [11] it was -0.828; in assay [12], -0.762; in assay [13], -0.639. For the same molecule, the z-score in assay [14] was 0.0411; in assay [15] it was -1.48; in assay [16], -0.713; in [17], -0.385 (inactive); in [18], 0.59; in assay [19], -0.809. Further, the z-score in assay [20] was -0.194 (inactive). This molecule also displayed a composite z-score in assay [2] of 0.121.

Consider `CCCNC(=O)[C@@]1(C)c2ccccc2C(=O)N(Cc2ccc(OC(F)(F)F)cc2)[C@H]1c1ccc(CO)cc1`, for which the z-score is 0.707 (inactive) in [1]; 7.17 (inactive) in assay [3]; 0.699 (inactive) in assay [4]; 2.41 (inactive) in assay [5]; 0.208 (inactive) in assay [6]; 0.0696 in assay [7]. In addition, the z-score in assay [8] is -1.07 (inactive); in [9], 0.332 (inactive); in assay [10], 0.423; in assay [11] it was 0.951; in assay [12], -0.105; in assay [13], 1.28. In addition, the z-score is 0.328 in assay [14]; -0.0542 in assay [15]; 3.34 in [16]; 0.45 (inactive) in [17]; -0.244 in assay [18]; -0.949 in assay [19]. Further, the z-score in assay [20] was -0.658 (inactive). In [2], this molecule returned a composite z-score of 0.15.
